Measurements from the supplement of paper PMC6555819.

Experiments:
Experiment in all cases: PBM binding z-score (relative to random genomic background probes); higher = stronger binding; sequences stand for … in GC…GCGATTGACAGCGTAGAATGAAGG
[1] = test system: PPARg:RXRa DBDmut IVT, anti-RXR (DBD mutation: RXRa K156A/R161A, NR concentration 270 nM, RXRa partner concentration 90 nM)
How it was run: (§1)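 Ligand-free nuclear receptor dimers were bound for 1 h to custom Agilent 4×180K protein-binding microarrays. Detection used antibodies against each partner (one per run). Binding z-scores rest on regression-normalized fluorescence, with random background probes as the reference.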

[2] = test system: PPARg:RXRa IVT, anti-PPARg (NR concentration 270 nM, RXRa partner concentration 90 nM)
How it was run: as §1

[3] = test system: PPARg DBDmut:RXRa IVT, anti-PPARg (DBD mutation: PPARg1 K132A/R137A, NR concentration 270 nM, RXRa partner concentration 90 nM)
How it was run: as §1

[4] = test system: PPARg DBDmut IVT, anti-PPARg (DBD mutation: PPARg1 K132A/R137A, NR concentration 270 nM)
How it was run: as §1

[5] = test system: PPARg homodimer (NR concentration 180 nM)
How it was run: as §1

[6] = test system: PXR:RXRa (NR concentration 270 nM, RXRa partner concentration 90 nM)
How it was run: as §1

[7] = test system: PXR homodimer (NR concentration 270 nM)
How it was run: as §1

[8] = test system: RARa:RXR (NR concentration 270 nM, RXRa partner concentration 90 nM)
How it was run: as §1

[9] = test system: RARa homodimer (NR concentration 270 nM)
How it was run: as §1

[10] = test system: RARb:RXRa (NR concentration 270 nM, RXRa partner concentration 90 nM)
How it was run: as §1

[11] = test system: RARb homodimer (NR concentration 270 nM)
How it was run: as §1

[12] = test system: RARg:RXRa (NR concentration 270 nM, RXRa partner concentration 90 nM)
How it was run: as §1

[13] = test system: RARg homodimer (NR concentration 270 nM)
How it was run: as §1

[14] = test system: RXRa DBDmut IVT, anti-RXR (DBD mutation: RXRa K156A/R161A, NR concentration 90 nM)
How it was run: as §1

[15] = test system: RXRa homodimer (NR concentration 180 nM)
How it was run: as §1

[16] = test system: THRa:RXRa (NR concentration 90 nM, RXRa partner concentration 90 nM)
How it was run: as §1

[17] = test system: THRa homodimer (NR concentration 90 nM)
How it was run: as §1

[18] = test system: VDR homodimer (NR concentration 270 nM)
How it was run: as §1

Sequence	PBM binding z-score [1]	PBM binding z-score [2]	PBM binding z-score [3]	PBM binding z-score [4]	PBM binding z-score [5]	PBM binding z-score [6]	PBM binding z-score [7]	PBM binding z-score [8]	PBM binding z-score [9]	PBM binding z-score [10]	PBM binding z-score [11]	PBM binding z-score [12]	PBM binding z-score [13]	PBM binding z-score [14]	PBM binding z-score [15]	PBM binding z-score [16]	PBM binding z-score [17]	PBM binding z-score [18]
CCTACTGGGCCATTCAGAGGTCATTGTTCATATG	4.55	4.17	0.178	-0.495	2.5	4.71	2.33	4.2	0.216	2.97	4.14	4.19	2.88	1.2	3.37	3.23	1.38	3.59
CAAACTAGGTCAAAGGTCAAAATCGAGCCAACCA	8.4	9.49	5.76	3.58	5.14	6.99	1.48	8.9	2.19	5.94	5.03	8.72	7.08	3.07	10.1	4.95	1.51	2.94
TAGCCTAGGTCATAGGCCAGTATACCACGCGAAC	1.31	3.09	0.284	-0.111	1.91	1.47	-0.481	2.66	-0.0614	3.66	2.58	3.89	4.21	0.7	3.51	2.65	0.622	0.651
CAAACTAGGTCAAAGGTCAAGGTCGAGCCAACCA	9.03	9.29	6.79	5.8	7.67	7.26	1.52	8.89	3.88	5.76	5.8	8.92	7.7	3.18	9.96	4.92	2.98	3.42
AGAATGGGGTTATTAAGATCAGGGAATTGCGGTC	3.63	3.26	1.44	1.55	2.23	2.44	1.82	2.78	1.71	1.77	1.53	1.85	0.796	2.11	3.5	2.6	1.56	2.41
CGAACTAGGTCAGAGCAGGACAGTGAAGGATGAT	7.51	7.58	2.72	2.03	0.79	1.15	-0.0767	1.54	-0.158	2.94	1.84	2.48	3.25	0.613	1.11	4.2	0.0649	-0.21
TCTAGTTGGTCAAAGGTCTCACACTCGAAATGCG	3.11	3.77	1.08	1.78	2.48	1.34	0.942	1.89	1.17	1.88	1.83	1.78	1.17	1.14	1.98	0.831	0.738	0.545
CCTTACGGGTCACTTACAGGTTATAGCATTTGGA	3.22	3.45	0.739	0.78	2.43	3.37	0.26	4.24	1.28	3.65	3.2	5.65	4.51	2.19	4.62	2.95	0.577	1.66
AATACAGGGTGATCGTAGGCCAGAGTACGCACAG	0.342	1.51	0.927	0.662	0.342	0.0587	0.139	0.29	0.275	0.432	0.66	0.545	0.556	-0.0921	0.57	1.73	0.135	0.376
GCTGCTAGGTCGACTGATGGTCAGCTAAAGCTCG	1.27	0.463	-1.49	-1.06	-0.687	-0.436	-1.21	0.0289	-1.87	1.37	0.638	1.2	0.89	0.38	0.265	0.35	-0.82	-1
CCTACTGGGCCACGAAAGGGCATTGATTCAGTGA	5.38	5.14	0.311	0.299	-0.0604	0.616	-0.539	0.471	-0.24	1.69	1.74	0.854	1.12	-0.586	0.314	1.07	-0.645	-0.334
CCTGCTAGGTCATGGTCAGGTAATCTACAGTATG	4.45	3.79	0.801	0.0323	1.72	1.78	-0.0214	2.55	0.209	4.04	3.22	4.26	4.73	1.77	3.01	3.55	1.97	0.414
AGTCAAAGTTCAGTAGGTAACGTAAGATTCAGCT	2.06	4.51	0.804	1.29	1.65	2.51	1.37	1.49	0.822	4.13	3.15	3.74	4.28	3.23	2.08	0.91	-0.604	2.23
ATCGAAAGGTCGAAGGTGAGTACACCCACCCGAA	0.019	2.74	1.5	0.329	1.98	3.49	0.469	4.08	1.18	3.9	2.79	4.39	4.08	1.13	4.96	2.54	-0.0194	2.07
ATCTCTAGGTCAAAGTTCAGTGAATCCCGAGGAT	6.47	6.91	3.49	3.22	3.06	5.29	2.76	6.71	1.52	4.58	4.18	6.01	5.62	2.65	6.97	3.76	1.76	3.19
AGATTGAGGTTACCAAAGATCAGGGAAACGCTTG	3.1	2.54	0.865	-0.0178	0.218	1.5	-0.393	2	0.127	2.24	0.91	2.15	1.94	1.36	2.81	2.91	1	0.381

Sequence	PBM binding z-score [1]	PBM binding z-score [2]	PBM binding z-score [3]	PBM binding z-score [4]	PBM binding z-score [5]	PBM binding z-score [6]	PBM binding z-score [7]	PBM binding z-score [8]	PBM binding z-score [9]	PBM binding z-score [10]	PBM binding z-score [11]	PBM binding z-score [12]	PBM binding z-score [13]	PBM binding z-score [14]	PBM binding z-score [15]	PBM binding z-score [16]	PBM binding z-score [17]	PBM binding z-score [18]
CAAACTAGGTCACGAAAGGTCAAAGTTGAATGAC	8.71	9.01	2.54	2	4.96	6.9	3.33	7.79	4.38	5.45	6.02	8.01	8.58	2.59	8.85	5.01	2.88	3.89
TTAACAAGGTGAAAGGTCGTTGATGCACGCCTTG	4.84	5.57	0.666	0.131	2.13	3.92	0.791	5.73	-0.215	3.09	2.51	4.28	2.1	0.328	6.17	3.51	0.757	1.24
GGAACGGGGGCATTCGAGTTGATAGCATGGCGAT	3.24	5.37	8.85	10.9	1.37	5.15	3.02	2.94	0.259	2.9	1.62	2.68	2.39	3.78	2.47	4.15	1.09	4.57
TCTTGTAGATCAAAGGTCAAGAAAGCCGAAGCCT	2.63	4.93	-0.0392	0.612	2.55	4.83	0.853	6.09	0.488	4.74	4.47	5.63	5.37	0.913	7.17	3.42	0.378	0.514
TCTCGGAGGACACGAAGGTCAAAGCTTTCCAGAG	1.76	1.71	-0.973	-1.26	1.25	3.68	2.71	3.62	0.304	3.66	4.15	4.3	4.3	1.15	3.26	3.4	1.44	2.67
TTACCAAGGTAAAAGGTCGTTGATGCACGCCTTG	0.76	3.59	0.399	0.573	1.67	3.07	0.505	4.08	0.101	2.28	2.14	2.79	1.22	0.317	3.68	2.63	0.000698	1.44
CCTACTGGGCGATTCAGAGGTCATTGATCATATG	1.07	1.23	-1.35	-0.572	1.38	4.37	1.7	4.25	0.31	2.53	3.62	3.12	2.1	0.873	3.28	2.83	0.887	2.83
GGAACGAGCGCAAAGTTGATAGCATCTGTCGACG	-0.42	-0.495	-0.634	-1.33	-1.01	-0.773	-0.719	-0.723	-0.818	-0.372	-0.951	-0.446	-0.392	-0.219	-0.2	-0.823	-1.24	-0.905
GATACAGGGTCAAGGCCAGAGTACGCGTATTGAT	2.82	3.95	1.08	0.22	1.95	3.88	0.227	4.46	0.587	4.44	3.46	5.41	4.92	2.66	5.69	3.52	1.35	2.91
CAAACTAGGTCAAGGGGTCAAAGTCCGCTTCCCG	8.13	8.72	0.711	1.52	6.55	6.31	1.78	7.88	1.67	5.46	5.65	8	7.19	2.98	8.47	4.64	2.49	4.55
CCTAGCAGACCAATCTGGGTCACTCAAGGCTTGA	4.01	4.87	0.573	-0.876	0.484	0.638	-0.509	1.57	-0.18	0.96	1.75	0.672	0.527	0.174	0.711	2.64	0.374	0.0917
AAATGTAGGTTAAGGGTCATTCAGGTTGGTTCGC	8.02	8.07	2.18	2.05	3.58	5.32	2.61	5.42	2.02	3.7	3.78	4.73	3.54	2.32	5.91	3.57	1.64	4.26
AATTCAGGGTCACTAGGCCAGAGTAGGTACGAAT	4.91	6.4	5.15	2.77	4.18	4.19	0.429	5.62	1.32	4.89	3.83	6.06	5.56	3.39	6.68	4	1.78	2.97
ATCGAAAGGTCGTGAGGTGAGTTTACAGAAAGGC	0.311	2.19	0.802	0.81	2.01	4.1	1.52	4.59	0.718	4.08	3.38	4.69	4.07	2.26	5.37	3.57	1.5	3.12
CCTAGTTGGTCAGGAGGTCCCACACCGGATATGA	0.207	0.483	-0.124	-0.0969	1.06	-0.0476	0.63	-0.0305	0.95	0.64	0.775	0.48	0.629	-0.686	0.0541	-0.131	0.411	0.335
